HSP90 refold inh: blocks HSP90-mediated luciferase refolding in reticulocyte lysate | Rabbit reticulocyte lysate, luciferase refolding luminescence, 3 h | inhibition, % at 5.6 µM | 290,000 compounds, 0.91% hits | AID 1789;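 active means inhibition above the screen-wide mean plus 3 SD, computed separately per campaign, cut at about 16% in these data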;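 further: 0% = DMSO wells and 100% = 60 µM geldanamycin wells; inhibitors lower the luminescence because luciferase stays unfolded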
SENP8 block-1: inhibitors of human SENP8 protease; AID 602440; 360,000 compounds, 0.64% hits; inhibition, % at 20 µM; recombinant SENP8, Nedd8 substrate fluorescence; in the data active means inhibition mostly above about 40%, no sharp cut-off; inactive means mostly below about 27%
Target sequence (Q96LD8 whole entry, looked up): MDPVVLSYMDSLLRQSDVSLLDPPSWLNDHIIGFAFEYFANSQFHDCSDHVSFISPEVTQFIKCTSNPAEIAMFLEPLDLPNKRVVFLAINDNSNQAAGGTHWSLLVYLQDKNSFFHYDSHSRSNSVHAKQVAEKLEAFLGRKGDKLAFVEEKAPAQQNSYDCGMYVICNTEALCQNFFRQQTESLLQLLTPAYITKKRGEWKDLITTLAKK
SENP6 inh: inhibitors of human SENP6 protease. Q9GZR1. Recombinant SENP6 catalytic domain, aminoluciferin luminescence. inhibition, % at 10 µM. 330,000 compounds, 1.8% hits. AID 2599;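 active means inhibition above about 50% at the single tested dose, limit read from the data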;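 further: plate controls were DMSO wells with enzyme for no effect and DMSO wells lacking enzyme for full effect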
SENP7 block: inhibitors of human SENP7 protease; recombinant SENP7, Z-RLRGG-aminoluciferin luminescence, 40 min; AID 434973; 330,000 compounds, 1.5% hits; Q9BQF6; inhibition, % at 5 µM;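 active means inhibition above about 50% at the single test dose, limit read from the data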;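 further: plate controls were DMSO with enzyme for no effect and no enzyme buffer wells for full effect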
Target sequence (Q9BQF6 706-1050 limits assumed): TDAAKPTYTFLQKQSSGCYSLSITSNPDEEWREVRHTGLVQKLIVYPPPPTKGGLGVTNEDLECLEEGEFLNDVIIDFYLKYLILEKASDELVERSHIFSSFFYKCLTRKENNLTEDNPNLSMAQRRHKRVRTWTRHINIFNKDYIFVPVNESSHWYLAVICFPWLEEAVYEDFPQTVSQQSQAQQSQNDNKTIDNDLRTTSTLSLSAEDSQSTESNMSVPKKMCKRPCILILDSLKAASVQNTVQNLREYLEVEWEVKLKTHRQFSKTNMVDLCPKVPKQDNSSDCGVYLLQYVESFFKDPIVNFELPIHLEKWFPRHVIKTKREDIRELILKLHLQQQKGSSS
Platelet DG rel: modulates dense granule release in human platelets; human platelet-rich plasma, SFLLRN dense granule ATP release, luminescence; inhibition, %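 (compounds screened at 7.5 µM in platelet-rich plasma)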; 300,000 compounds, 0.22% hits; AID 1663;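 active means mean replicate score, as percent of positive control, at or above 50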
SENP8 block-2: inhibitors of human SENP8 protease; Q96LD8; purified SENP8, Z-RLRGG-aminoluciferin cleavage, luminescence; inhibition, % at 10 µM; 330,000 compounds, 1.2% hits; AID 2540; in the data active means inhibition above about 50%
SENP8 inh conf: SENP8 (human) inhibition, single concentration confirmation. shares compounds with SENP8 block-1. purified SENP8, Nedd8-AMC/pro-Nedd8 cleavage fluorescence, 30 min. 1,400 compounds, 15% hits. inhibition, % at 25 µM; in the data active means inhibition mostly above about 39%, no sharp cut-off; inactive means mostly below about 34%
An asterisk follows results filed as active; / = no result given. Shown are actives, neighbours in structure and some others; about 2.8% of the full set was active somewhere.

SMILES	HSP90 refold inh	SENP8 block-1	SENP6 inh	SENP7 block	Platelet DG rel	SENP8 block-2	SENP8 inh conf
Cc1cc(C)n2nc(SCC(=O)Nc3ccc(F)c(F)c3F)nc2n1	/	14	-4	14	/	-7	/
Cc1ccc(NNC(=O)c2c(C)noc2C)cc1Cl	0	54*	-3	-5	-17	-4	17
Cc1cc(C(=O)N/N=C/c2ccc([N+](=O)[O-])o2)c(C)o1	1	42*	1	-6	6	-4	37
O=C(CNc1ccc2ccccc2c1)N/N=C/c1cc2ccccc2nc1Cl	6	-230	/	/	13	/	/
COc1ccc(-c2cc(CNc3nc(NCc4ccccc4OC)nc4ccsc34)on2)cc1	/	-22	/	/	/	/	/
O=C(NC(=S)Nc1ccc2c(c1)OCCO2)c1ccccc1F	-1	20	-24	2	1	-9	/
O=C(OCn1nnc2ccccc2c1=O)C1CCCCC1	-2	42*	-31	6	-1	-5	12
O=C(COc1ccccc1)NCc1cccs1	-2	42*	-3	-8	-1	-9	12
CCCC(=O)N1CCN(c2ccc(NC(=O)c3ccc(N4CCCC4)c([N+](=O)[O-])c3)cc2Cl)CC1	/	45*	-8	8	3	7	18
C=CCC[C@@H](Cc1ccc(F)cc1)C(=O)OC[C@@H](NC(=O)[C@@H](CC=C)CC(=O)N[C@H](CO)Cc1ccccc1)C(C)(C)C	/	-1	-24	-11	/	-6	/
COCC(=O)N(C)C[C@@H]1Oc2ncc(Br)cc2C(=O)N([C@@H](C)CO)C[C@H]1C	/	-11	/	/	/	/	/
Cc1cc(C)n(-c2cc(N3CCN(C(=O)c4ccc(C(C)(C)C)cc4)CC3)ccc2[N+](=O)[O-])n1	1	45*	-12	0	0	-1	22
CCOc1ccc(CCNC(=O)C(C)n2nc(C)n3c(cc4occc43)c2=O)cc1OCC (stereo not given)	7	42*	-21	-3	-27	-13	13
Cc1noc(C)c1S(=O)(=O)N(C)C[C@@H]1OCc2cnnn2CCCC(=O)N([C@@H](C)CO)C[C@H]1C	/	11	/	/	/	/	/
COc1ccc(S(=O)(=O)N2CCC(C(=O)N(CC(C)C)C3CCS(=O)(=O)C3)CC2)cc1OC (stereo not given)	/	9	0	7	-2	0	/
Cn1c(=O)n(Cc2ccccc2)c(=O)c2c1nc(NCC1CCCO1)n2Cc1ccccc1 (stereo not given)	4	16	-8	5	23	1	/
COC(=O)C(C)(C)c1cccnc1C#N	/	-4	/	/	/	/	/
CC(NC(=O)COC(=O)c1ccc([N+](=O)[O-])o1)c1ccccc1 (stereo not given)	/	57*	8	8	/	11	88*
COc1ccc(-c2[nH][nH]c(=O)c2NC(=O)c2ccc(C)cc2)cc1	/	45*	/	/	/	/	14
Cc1ccc(Sc2ccc(/C=N/O)cc2[N+](=O)[O-])cc1	-4	42*	7	4	-2	-13	17
Cc1cc2ccccn2c1C(=O)c1ccc(NN)c([N+](=O)[O-])c1	-1	42*	4	5	1	4	11
Cc1ccc(C)c(OCC(=O)NNC(=O)CCN2CCN(c3ccccc3)CC2)c1	/	0	-20	-5	/	-17	/
Cc1ccc(Sc2ncccc2COC(=O)Nc2ccccc2)cc1	0	40*	15	-1	-28	-15	9
COc1ccc(NC(=O)[C@@H]2[C@@H]3C(=O)N(C4CCCCC4)C(=O)[C@@H]3C3c4ccccc4C=CN32)cc1 (stereo not given in full)	3	64*	9	6	0	2	38*
CCOC(=O)c1ccc(N/C=C/C(=O)c2ccc(OC)c(OC)c2)cc1	0	-342	-18	-6	-8	-3	/
SMILES	HSP90 refold inh	SENP8 block-1	SENP6 inh	SENP7 block	Platelet DG rel	SENP8 block-2	SENP8 inh conf
N/C(=N\O)c1ccc([N+](=O)[O-])s1	2	31	7	7	6	6	/
O=[N+]([O-])c1ccc(Cl)cc1Sc1cccc2cccnc12	0	42*	-22	-6	1	0	0
Cc1cc2ccccc2c(=O)[nH]1	2	-62	-2	-1	0	1	/
CCC(C)c1ccccc1NC(=S)NC(=O)c1ccco1 (stereo not given)	-5	-6	-10	3	11	12	/
C[C@@H]1CN([C@H](C)CO)C(=O)CCCn2cc(nn2)CO[C@H]1CN(C)S(=O)(=O)c1ccccc1C#N	/	8	/	/	/	/	/
Cc1nc(C)n(C)c(=O)c1-c1ccccc1	-5	40*	-21	-6	-9	-8	5
COc1cc(OC)cc(C2=Cc3ccccc3C(CC(C)=O)N2c2ccc(C#CC3(N)CCCCC3)cc2)c1 (stereo not given)	/	-378	/	/	/	/	/
CCOC(=O)c1c(-c2cccc([N+](=O)[O-])c2)csc1NC(=O)CCCOc1ccccc1OC	2	45*	/	/	-1	/	26
O=C(O)Cn1ncc2ccccc2c1=O	4	6	-2	-10	0	-5	/
COc1cc(NCCCCCCN)c2ncccc2c1OC	/	72*	/	/	/	/	96*
C/C(=N\NC(=O)c1cc(C)[nH]n1)c1cccs1	0	4	17	19	5	1	/
O=C(O)c1ccc(NCc2nc3ccccc3n2Cc2ccccc2)cc1	4	14	-25	1	17	-1	/
COc1ccc(C(=O)O/N=C(\N)c2ccc(Br)cc2)cc1	-2	14	26	26	0	-1	/
O=C(C1CCN(S(=O)(=O)c2cnc[nH]2)CC1)N1CCc2ccccc2C1	2	42*	-3	0	-6	-1	34
Cc1ccc(NC(=O)CCC(=O)N/N=C/c2ccc([N+](=O)[O-])o2)cc1C	4	63*	-2	9	-1	1	12
COc1cc(O)c(NC(C)=O)c2nonc12	4	60*	17	19	2	7	33
C/C(=C\C(=O)c1cccnc1)Nc1ccc(O)cc1	6	84*	-7	11	4	1	16
NS(=O)(=O)c1ccc(N/N=C/c2cn(-c3ccccc3)nc2-c2ccccc2)c([N+](=O)[O-])c1	-4	54*	15	-3	12	2	6
C/C=C/c1ccc(OCC(=O)N(CCOC)c2c(N)n(CCCC)c(=O)[nH]c2=O)c(OC)c1	/	-10	-20	5	10	-5	/
